Screen size: about 360,000 compounds; about 4,200 (1.2%) were called active. Many of the other results were omitted from the sample, so actives are more common in it than they were. A number with no mark means an inactive call.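 Rule for the calls: active = mean replicate inhibition at least 60% with every replicate also reaching 60%; inconclusive = only one of the two criteria is met; inactive = mean below 60% and not all replicates reaching 60%.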

A short description of this assay: inhibitors of PAX8-driven TPO luciferase reporter, primary screen, RMG-I cells, single concentration (AID 652154).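 Note: luciferase light reporting Pax8 driven TPO promoter activity; plate controls were median of neutral control wells for no effect and mitoxantrone controls for full effect.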 As to conditions: SteadyGlo, 24 h, at 12.6 µM, stronger effect = higher value. Background: A reporter such as luciferase makes a cellular process visible.
Usually inhibition stands for the change of the read-out against control, counted positive when it falls. In the case of `C[C@H](CO)N1C[C@H](C)[C@H](CN(C)S(=O)(=O)c2ccc(F)cc2)OCCCC[C@H](C)Oc2ccc(NS(=O)(=O)c3ccc(Cl)cc3)cc2C1=O`, the inhibition was 87.4% (active).

Regarding `C[C@H](O)C#Cc1ccc2c(c1)O[C@H](CN(C)C)[C@@H](C)CN([C@H](C)CO)S2(=O)=O`, the inhibition is -9.29%.

`Cc1ccc(N)cc1CN1CCN(c2ncc(Cc3ccccc3)cn2)CC1`: the inhibition is -0.199%.

Regarding `CCCCC(O)(CCCC)C(=O)NN(C(=O)CCl)c1ccccc1`, the inhibition was -1.33%.

For the compound `C[C@@H]1CN([C@H](C)CO)C(=O)c2cccc(NC(=O)Nc3ccccc3)c2O[C@@H]1CN(C)C(=O)NC1CCCCC1`, the inhibition was 9.31%.

As to `CCS(=O)(=O)Nc1ccc2c(c1)C(=O)N(C)[C@@H]1CC[C@@H](CC(=O)NC)O[C@H]1CO2`, the inhibition is -18%.

Regarding `CCCNC(=O)c1c(Cl)cnn1-c1ccc(C)cc1`, the inhibition was -169%.

With `CCC1Oc2ccccc2N(CC(=O)NCCCN2CCN(CC)CC2)C1=O` (configuration not stated), the inhibition was 5.58%.

On to `CC(C)c1cc(N=O)cc(C(C)C)c1O`, for which the inhibition is 1.72%.

Regarding `Cc1ccc(NC(=O)c2nc[nH]c2C(=O)N[C@@H](CCCCNC(=O)OC(C)(C)C)C(=O)OC(C)(C)C)cc1`, the inhibition is 64% (active).

In the case of `COC(=O)C(CC#Cc1ccc2c(c1)[C@]1(C(=O)N2)[C@H](c2ccc(O)cc2)N2[C@H](c3ccccc3)[C@H](c3ccccc3)OC(=O)[C@H]2[C@@H]1C(=O)NC[C@H](O)c1ccccc1)C(=O)OC`, the inhibition is -24.8%.

`COc1ccc(S(=O)(=O)Nc2cccc3c2O[C@@H](CN(C)C(=O)Nc2ccccc2)[C@@H](C)CN([C@H](C)CO)C3=O)cc1`: the inhibition is 11%.

Turning to `C[C@@H]1CN([C@H](C)CO)C(=O)c2cc(C3=CCCCC3)cnc2O[C@@H]1CN(C)C(=O)c1ccc2c(c1)OCO2`, the inhibition was -9.44%.

As to `C[C@@H]1CCCCO[C@H](CN(C)S(=O)(=O)c2cn(C)cn2)[C@@H](C)CN([C@@H](C)CO)C(=O)c2cc(NC(=O)c3ccncc3)ccc2O1`, the inhibition was -1.88%.

Regarding `C[C@@H]1CCCCO[C@@H](CN(C)C(=O)Nc2cccc3ccccc23)[C@H](C)CN([C@@H](C)CO)C(=O)c2cc(NS(=O)(=O)c3ccccc3)ccc2O1`, the inhibition was 22.1%.

Turning to `COc1cccc(C(=O)Nc2nnc(S(=O)(=O)N(C)c3ccccc3)s2)c1`, the inhibition was 2.52%.

`O=C(CCc1ccc(O)cc1)NN=Cc1cc(Br)ccc1O`: the inhibition is 5.02%.

Take `C[C@H](CO)N1C[C@H](C)[C@H](CN(C)Cc2ccc(Oc3ccccc3)cc2)Oc2c(NC(=O)CCCCCC(=O)Nc3ccccc3N)cccc2C1=O`: the inhibition is 9.67%.

Turning to `COc1ccc(S(=O)(=O)N2CCCCN3[C@H](CO)[C@@H](c4ccc(C#CC(C)C)cc4)[C@H]3C2)cc1`, the inhibition was 76.3% (active).

Turning to `COCC(=O)Nc1ccc2c(c1)C(=O)N(C)C[C@@H](OC)[C@@H](C)CN(C(=O)c1ccccc1)[C@@H](C)CO2`, the inhibition was -10.2%.

As to `C[C@H](NC(=O)C[C@H]1C=C[C@H](NS(=O)(=O)c2cccc(F)c2)[C@@H](CO)O1)c1ccccc1`, the inhibition was -17.2%.

On to `C[C@@H]1CN([C@H](C)CO)C(=O)c2cc(NC(=O)c3ccncc3)ccc2O[C@@H]1CN(C)C(=O)Nc1ccc(F)cc1`, for which the inhibition is -12.7%.

As to `COCC#Cc1ccc2c(c1)O[C@H](CN(C)Cc1ccc3c(c1)OCO3)[C@H](C)CN([C@H](C)CO)S2(=O)=O`, the inhibition is 0.398%.

Take `CN(C)C(=O)C[C@@H]1CC[C@@H](NC(=O)NC2CCCC2)[C@@H](CO)O1`: the inhibition is -11%.

Consider `CCCNC(=O)N1CC2(C1)[C@H](c1ccccc1)[C@@H](CO)N2Cc1cccc(Cl)c1`, for which the inhibition is 8.51%.

For `OC[C@@H]1CN(Cc2ccc(-c3ccccc3)cc2)C[C@H](n2cnc3c(NC4CCCC4)ncnc32)O1`, the inhibition is 64.7% (active).

With `CO[C@@H]1CN(C)C(=O)c2ccc(NC(=O)C3CCC3)cc2OC[C@H](C)N(C(=O)CN(C)C)C[C@H]1C`, the inhibition was -10.4%.

As to `COc1ccc(NC(=O)Nc2ccc3c(c2)C(=O)N([C@@H](C)CO)C[C@H](C)[C@@H](CN(C)C(=O)NC2CCCCC2)O3)cc1`, the inhibition is -4.33%.

As to `CN1CCN(C(=O)C[C@@H]2CC[C@@H]3[C@H](COC[C@@H](O)CN3Cc3cccc(F)c3)O2)CC1`, the inhibition was -11.1%.

Take `Cc1ccc(S(=O)(=O)Nc2cccc3c2O[C@@H](CN(C)S(=O)(=O)c2c(C)noc2C)[C@@H](C)CN([C@H](C)CO)C3=O)cc1`: the inhibition was -20.1%.

With `C/C=C/c1ccc([C@@H]2[C@@H](CO)N(C(C)=O)[C@H]2CN(C)C(=O)CN(C)C)cc1`, the inhibition is 0.935%.

As for `C[C@@H]1CCCCO[C@@H](CN(C)Cc2ccc(C(=O)O)cc2)[C@H](C)CN([C@H](C)CO)C(=O)c2cc(NS(=O)(=O)c3cccs3)ccc2O1`, the inhibition is 0.438%.

With `O=C(C[C@@H]1C[C@@H]2c3cc(NC(=O)NC4CCCC4)ccc3O[C@@H]2[C@@H](CO)O1)NCc1ccccc1`, the inhibition was -4.64%.

For the compound `CC(C)(C)OC(=O)NCCCCCNC(=O)c1nc[nH]c1C(=O)NCc1ccccc1`, the inhibition is 8.72%.

With `C[C@@H]1CCCCO[C@H](CN(C)CC2CCCCC2)[C@H](C)CN([C@H](C)CO)C(=O)c2cc(NC(=O)Nc3ccc(F)cc3)ccc2O1`, the inhibition is 69.8% (active).

As to `Cc1noc(/C=C/N(C)C)c1S(=O)(=O)N1CCCC(C(=O)NCc2ccco2)C1` (configuration not stated), the inhibition was 38.6%.

In the case of `CCC(=O)Nc1ccc2c(c1)C(=O)N(C)[C@@H]1CC[C@@H](CC(=O)Nc3cccc(OC)c3)O[C@@H]1CO2`, the inhibition was 8.78%.

For `COCC(=O)N(C)C[C@H]1[C@@H](c2ccc(-c3cccnc3)cc2)[C@H](CO)N1C(C)=O`, the inhibition was 0.314%.

As to `COc1ccc(CNC(=O)CCCn2nc(C)c([N+](=O)[O-])c2C)cc1`, the inhibition was 2.46%.

As to `O=C(C[C@@H]1CC[C@H](NS(=O)(=O)c2cccc(F)c2)[C@H](CO)O1)N1CCCCC1`, the inhibition is 2.78%.

Regarding `CNC(=O)C[C@@H]1CC[C@@H]2[C@@H](COc3ccc(NC(=O)c4ccc(F)cc4)cc3C(=O)N2C)O1`, the inhibition was -7.92%.

Turning to `COc1ccc(-c2cc(C(=O)N(C)Cc3ccc(OC)c(OC)c3OC)c3ccccc3n2)cc1OC`, the inhibition was 27.1%.

As for `CCCN1[C@H](C(=O)N2CCCCC2)[C@@H](CO)[C@@H]2Cn3c(ccc(-c4ccccc4F)c3=O)[C@@H]21`, the inhibition is -10.5%.

As for `Cc1cc(C)n2nc(SCC(N)=O)nc2n1`, the inhibition is -3.44%.

As to `O=C(C[C@@H]1CC[C@H]2[C@@H](COC[C@H](O)CN2Cc2ccc(F)cc2)O1)N1CCc2ccccc2C1`, the inhibition is -7.32%.

Regarding `C/C(=N\NC(=O)c1cccc(N2CCCC2=O)c1)c1ccc(N)cc1`, the inhibition is -0.282%.

Consider `COc1ccccc1N1CCN(/N=C\C(Br)=C\c2ccccc2)CC1`, for which the inhibition is 3.71%.

Regarding `CC1CCN(c2nc3c(c(=O)[nH]c(=O)n3C)n2CCCc2ccccc2)CC1`, the inhibition is -19.2%.

Consider `CSc1nnc(NC(=O)c2nc(S(=O)(=O)Cc3ccc(C)cc3)ncc2Cl)s1`, for which the inhibition is 54.7%.

For the compound `O=C(C[C@@H]1CC[C@@H]2[C@H](COC[C@@H](O)CN2Cc2ccc(F)cc2)O1)NCc1ccncn1`, the inhibition was -11.3%.

With `O=C(CCCCCn1c(=S)[nH]c2cc3c(cc2c1=O)OCO3)N1CCN(c2ccc(F)cc2)CC1`, the inhibition is 3.47%.

Regarding `Cc1cccc(S(=O)(=O)N2C[C@H]3[C@@H](c4ccccc42)[C@H](CO)N3Cc2ccc3c(c2)OCO3)c1`, the inhibition was 32%.

Take `O=C(NCC1CC1)[C@@H]1[C@@H](CO)[C@@H]2Cn3c(ccc(C4=CCCC4)c3=O)[C@H]1N2CCC(F)(F)F`: the inhibition is -4.22%.

Turning to `Cc1onc(-c2ccccc2)c1C(=O)NNC(=S)NC(=O)c1ccc(F)cc1`, the inhibition is 69.8% (active).

For `CCOc1ccccc1NC(=O)Cn1nnc(C(=O)NCc2cccs2)c1N`, the inhibition was 68.5% (active).

Take `C=CCC[C@H](Cc1ccc(F)cc1)C(=O)OC[C@@H](Cc1c[nH]c2ccccc12)NC(=O)[C@H](CC=C)CC(=O)N[C@H](CO)Cc1ccccc1`: the inhibition is 75.3% (active).

Regarding `CCN1CCN(CCNC(=O)c2ccc(/C=C3/Sc4ccccc4N(Cc4cccc(C)c4)C3=O)cc2)CC1`, the inhibition was 84.9% (active).

Regarding `C[C@H](CO)N1C[C@H](C)[C@@H](CN(C)CC2CCCCC2)Oc2ccc(NC(=O)Cn3cnnn3)cc2CC1=O`, the inhibition was -19.1%.

As for `CC(=O)N1CCCCN2[C@H](CO)[C@H](c3ccc(-c4ccccc4)cc3)[C@@H]2C1`, the inhibition is 8.11%.

For `Cc1ccc(/C=N/NC(=O)COc2ccccc2-c2ccccc2)cc1`, the inhibition was 87.7% (active).

Take `Cc1noc(C)c1S(=O)(=O)Nc1ccc2c(c1)C(=O)N([C@H](C)CO)C[C@@H](C)[C@@H](CN(C)Cc1ccccc1)OCCCC[C@@H](C)O2`: the inhibition is 15.9%.

With `O=C(c1ccc(F)cc1)N1CC(=O)N2[C@@H](CO)[C@@H](c3ccc(C#Cc4ccc(F)cc4)cc3)[C@@H]2C1`, the inhibition is 87.7% (active).

`COc1cccc2sc(N(CCCN(C)C)C(=O)CCS(=O)(=O)c3ccccc3)nc12`: the inhibition is 97.8% (active).

Turning to `C[C@@H]1CN([C@@H](C)CO)S(=O)(=O)c2ccc(C#Cc3ccccc3F)cc2O[C@H]1CN(C)C(=O)c1ccc2c(c1)OCO2`, the inhibition was 101% (active).

With `C[C@H](O)C#Cc1ccc2c(c1)O[C@H](CN(C)Cc1cncnc1)[C@H](C)CN([C@@H](C)CO)S2(=O)=O`, the inhibition was 19.4%.

Take `C[C@@H]1CCCCO[C@@H](CN(C)Cc2ccc(Cl)c(Cl)c2)[C@H](C)CN([C@@H](C)CO)C(=O)c2cc(NS(C)(=O)=O)ccc2O1`: the inhibition is 6.58%.

Regarding `C[C@@H]1CN([C@H](C)CO)C(=O)c2cc(C#CCN(C)C)cnc2O[C@H]1CN(C)C(=O)Cc1ccncc1`, the inhibition was -16.9%.

Source of the values: PubChem BioAssay AID652154 (Broad Institute, 2013).
